In the library only some 5.4% were active in any assay of this set; here they are far more common.
Beta apoptosis = blocks beta cell apoptosis. INS-1E cytokine-induced death, ATP luminescence, 48 h; percent of positive-control rescue, neutral wells zero. protection from apoptosis, % (no concentration beside the values). 300,000 compounds, 0.8% hits. AID 435005;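 active = Every replicate reaches about 75%, or at least half do and their mean reaches it too, limit read from the data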;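 also: higher means more ATP so stronger rescue from cytokine killing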
Mdm2-MdmX inh = human Mdm2/MdmX binding inhibition. O15151+Q00987. SaOS-2 split-luciferase Mdm2/MdmX complementation, luminescence. inhibition, % at 8 µM. 330,000 compounds, 3% hits. AID 485346;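 active = inhibition of at least 50% at 8 µM in the primary screen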
Target sequence (O15151 whole entry, looked up): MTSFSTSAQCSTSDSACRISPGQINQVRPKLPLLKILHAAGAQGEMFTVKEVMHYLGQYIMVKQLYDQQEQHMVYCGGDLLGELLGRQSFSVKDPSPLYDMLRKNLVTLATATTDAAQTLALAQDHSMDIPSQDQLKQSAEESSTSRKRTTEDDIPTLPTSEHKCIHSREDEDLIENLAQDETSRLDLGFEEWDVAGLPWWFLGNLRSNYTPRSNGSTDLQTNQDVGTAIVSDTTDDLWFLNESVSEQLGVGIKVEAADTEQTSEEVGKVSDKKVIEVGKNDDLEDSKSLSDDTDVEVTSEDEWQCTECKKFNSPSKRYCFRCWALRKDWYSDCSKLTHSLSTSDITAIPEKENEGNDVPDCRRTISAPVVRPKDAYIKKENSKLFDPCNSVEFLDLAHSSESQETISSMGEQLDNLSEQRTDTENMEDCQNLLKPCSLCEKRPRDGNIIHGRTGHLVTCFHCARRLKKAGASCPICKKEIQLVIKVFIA
Target sequence (Q00987 whole entry, looked up): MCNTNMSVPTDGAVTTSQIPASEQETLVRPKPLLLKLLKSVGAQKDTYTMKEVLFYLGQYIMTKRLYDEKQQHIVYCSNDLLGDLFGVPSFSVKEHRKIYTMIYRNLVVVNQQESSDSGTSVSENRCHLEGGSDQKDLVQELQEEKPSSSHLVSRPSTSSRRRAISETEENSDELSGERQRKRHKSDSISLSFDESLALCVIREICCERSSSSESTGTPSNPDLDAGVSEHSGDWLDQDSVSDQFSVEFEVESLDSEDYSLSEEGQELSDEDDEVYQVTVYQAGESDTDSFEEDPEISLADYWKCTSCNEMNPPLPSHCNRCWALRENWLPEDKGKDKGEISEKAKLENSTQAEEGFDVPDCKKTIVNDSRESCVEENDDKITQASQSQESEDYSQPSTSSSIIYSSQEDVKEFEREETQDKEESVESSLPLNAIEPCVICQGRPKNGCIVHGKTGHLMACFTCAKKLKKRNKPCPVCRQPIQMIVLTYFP
Calb FLC = C. albicans growth modulation with fluconazole. C. albicans CaCi-2 (fluconazole-resistant clinical isolate) + fluconazole, Alamar Blue growth, 48 h. growth inhibition, % (no concentration beside the values). 300,000 compounds, 0.57% hits. AID 1979;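 active = growth inhibition above about 58% in most replicates, limit read from the data, passing the limit was not always enough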;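 also: all wells also contain fluconazole at 8 µg/ml as a sub-toxic cotreatment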
CSC inhib = blocks cancer stem cells | cancer stem cell-like cells viability, luminescence | inhibition, % at 7.5 µM | 300,000 compounds, 1.1% hits | AID 2717; in the data active = inhibition above about 75%; tested in HMLE shEcad cells
MPTP block = inhibitors of mitochondrial permeability transition pore; 360,000 compounds, 1.4% hits; inhibition, % at 10 µM; AID 602449; isolated mouse mitochondria, Ca2+ swelling absorbance, 30 min;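 active = inhibition of 50% or more, scaled per plate between neutral and stimulator controls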
SKKanGAS inh = blocks kanamycin growth of S. pyogenes SKKanGAS strain; inhibition, % at 7.5 µM; 300,000 compounds, 1.3% hits; BacTiter-Glo, 6 h; AID 1662;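 active = mean replicate score, as percent of positive control median, at least 50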;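 also: strain carries kanamycin resistance gene driven by streptokinase promoter and grows in 40 µg/ml kanamycin; loss of luminescence reflects streptokinase promoter inhibition or plain growth inhibition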
Mdm2 MdmX conf = confirmation of human Mdm2/MdmX interaction inhibitors; inhibition, % at 8 µM; shares compounds with Mdm2-MdmX inh; 10,000 compounds, 55% hits; Mdm2-MdmX binding, luminescent assay; in the data active = inhibition above about 40%
Full FLuc ctr = inhibits full-length luciferase, flagging false Mdm2/MdmX hits. shares compounds with Mdm2-MdmX inh. SaOS-2 full-length luciferase counterscreen, luminescence. inhibition, % at 8 µM. 6,200 compounds, 77% hits. AID 504607;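 active = mean inhibition at 8 µM reaching about 37%, which flags the compound as non-specific, limit read from the data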;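 also: p53-null SaOS-2 cells with luciferase driven by a doxycycline-inducible promoter; compound on cells about two nights before reading with doxycycline added after day one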
Each line names hits and unclear results; the compound was inactive in the other large screens (follow-up assays come after a bar, where shown).

COC(=O)c1ccc2[nH]c3cccc(/C(=C/c4ccccc4)c4ccccc4)c3c2c1	Beta apoptosis 109.3, Mdm2-MdmX inh 65.5, CSC inhib 128.8, SKKanGAS inh 94.3 | Mdm2 MdmX conf inactive
COc1ccc(C2CC(c3cccc(C(F)(F)F)c3)=NN2c2ccc(S(N)(=O)=O)cc2)cc1 (stereo unspecified)	Mdm2-MdmX inh 87 (no result: Beta apoptosis, Calb FLC, CSC inhib, SKKanGAS inh) | Mdm2 MdmX conf inactive
CCOc1ccc(/C=C/C(=O)NC2CCCCC2)cc1	none
CN(C)Cc1c(C(=O)N/N=C/c2ccccc2OCc2c(F)cccc2Cl)nnn1-c1nonc1N	none (no result: CSC inhib)
O=[N+]([O-])c1ccc(/C=N/n2cnc3ccccc32)s1	Beta apoptosis 112.0, Mdm2-MdmX inh 70.2, Calb FLC inconclusive, CSC inhib 99.7 | Mdm2 MdmX conf 59.5 | Full FLuc ctr inactive
COc1ccc(N2CCN(c3cc(=O)n(Cc4ccc(F)cc4)c(=O)[nH]3)CC2)cc1	none (no result: Calb FLC, SKKanGAS inh)
S=C1NC2=C(CCC/C2=C\c2ccccc2)C(c2ccccc2)N1 (stereo unspecified)	none
COc1ccc(-n2nc(C(=O)NCC(=O)NCc3ccc(F)cc3)c3ccccc3c2=O)cc1OC	Mdm2-MdmX inh 80 (no result: CSC inhib) | Mdm2 MdmX conf inactive
COc1ccc(NC(=O)CN2c3cccc4cccc(c34)S2(=O)=O)c(OC)c1	none
Cc1cc(C)c(NC(=O)CSc2nc3ccc(NC(=O)CSc4nnnn4Cc4ccccc4)cc3s2)c(C)c1	none
Cc1ccc(C)c(NC(=O)C2C3C=CC(O3)C2C(=O)O)c1 (stereo unspecified)	none (no result: Beta apoptosis, CSC inhib)
CCN(C(=O)CSc1nnc(C)n1-c1ccc(C)cc1)c1c(N)n(Cc2ccccc2)c(=O)[nH]c1=O	none (no result: Beta apoptosis, Mdm2-MdmX inh, Calb FLC, CSC inhib, SKKanGAS inh)
O=C(O)CCC(=O)Nc1ccc(-n2ccc(C(F)(F)F)n2)cc1	none
O=C(O)c1ccc(S(=O)(=O)N2CCCc3ccccc32)cc1	none
CCSc1ncc(Cl)c(C(=O)Nc2ccccc2Cl)n1	none
Clc1ccc(-c2nnc(Sc3nc4ccccc4o3)c3ccccc23)cc1	Mdm2-MdmX inh 61.0 | Mdm2 MdmX conf inactive
O=C(Nc1nc2ccc(Cl)cc2s1)c1ccc(N2CCCCC2)c([N+](=O)[O-])c1	Mdm2-MdmX inh 61 | Mdm2 MdmX conf 42 | Full FLuc ctr 54
COc1ccc(S(=O)(=O)N(C)C2CCN(C)CC2)cc1	none
COc1ccc2[nH]c3c(=O)n(CCCCC(=O)N4CCC(C(N)=O)CC4)c(=S)[nH]c3c2c1	none
CN(C)CCCNC(=O)CC1C[C@H](C(=O)N2CCCCC2)[C@@]2(CCc3ccccc3)c3[nH]c4ccccc4c3CCN2C1=O (stereo partly specified)	Mdm2-MdmX inh 83 (no result: Calb FLC, SKKanGAS inh) | Mdm2 MdmX conf inactive
O=[N+]([O-])c1cccc(-c2noc(COc3ccccc3)n2)c1	none (no result: SKKanGAS inh)
Cc1cc(C)c2c(n1)nn1c(N3CCN(c4ccccc4C)CC3)cc(C)nc21	Mdm2-MdmX inh 64.1 (no result: Calb FLC, SKKanGAS inh) | Mdm2 MdmX conf inactive
CN1CCCC(OC(=O)c2ccc3c(c2)OCCO3)C1 (stereo unspecified)	none (no result: Beta apoptosis, Mdm2-MdmX inh, Calb FLC, CSC inhib)
N#Cc1c(Nc2ccccc2)sc(C(=O)c2ccccc2)c1N	none
COc1ccc(-n2c(C)c([N+](=O)[O-])c3ccc(O)c(CN(C)C)c32)cc1	Mdm2-MdmX inh 79 | Mdm2 MdmX conf 90 | Full FLuc ctr 53
COC(=O)c1ccccc1NC1=C/C(=N\S(=O)(=O)c2ccc(C(=O)O)cc2)c2ccccc2C1=O	Beta apoptosis 109.7, Mdm2-MdmX inh 90.0, SKKanGAS inh 92.7 (no result: CSC inhib) | Mdm2 MdmX conf 67.8 | Full FLuc ctr inactive
O=C1CCCCC1	none (no result: Calb FLC, SKKanGAS inh)
Oc1ccc(Nc2nc(-c3ccccc3)nc3ccccc23)cc1	none
Cc1ccc2[nH]c(=O)c(CN(CC3CCCO3)C(=S)Nc3ccccc3)cc2c1 (stereo unspecified)	none
CCN(CC)S(=O)(=O)c1ccc(N/N=C/c2cccnc2)nc1	none
O=C(Nc1nccs1)c1ccc(Br)s1	none
O=C(CCCN1C(=O)/C(=C/c2ccccc2)SC1=S)Nc1ccccc1O	Mdm2-MdmX inh 95 (no result: Beta apoptosis) | Mdm2 MdmX conf 88 | Full FLuc ctr inactive
Cc1cccc(C)c1OCC(=O)N/N=C/c1ccc2c(c1)OCO2	Mdm2-MdmX inh 50 | Mdm2 MdmX conf 59 | Full FLuc ctr 56
